# Screening data (PubChem)
# In the library only some 4.1% were active in any assay of this set; here they are far more common.
# DAX1 inh-1: DAX1 (NR0B1) inhibitors, primary screen, cell-based, HEK293, Gal4-DAX1, luciferase luminescence | AID 504766, 2011 | HEK293 Gal4-DAX1 luciferase reporter | inhibition, % at 6.75 µM | Nuclear receptor subfamily 0 group B member 1 (Homo sapiens), P51843 | 0.99% of 340,000 active;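 active means inhibition above the mean over all tested compounds plus 3 SD, cut at about 4.2% in these data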;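 further: 0% = DAX1-transfected cells with DMSO and 100% = empty-vector control cells with DMSO; inhibition shows as a rise in luminescence from relieved DAX1 repression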
# Target sequence (P51843 207-470 limits assumed): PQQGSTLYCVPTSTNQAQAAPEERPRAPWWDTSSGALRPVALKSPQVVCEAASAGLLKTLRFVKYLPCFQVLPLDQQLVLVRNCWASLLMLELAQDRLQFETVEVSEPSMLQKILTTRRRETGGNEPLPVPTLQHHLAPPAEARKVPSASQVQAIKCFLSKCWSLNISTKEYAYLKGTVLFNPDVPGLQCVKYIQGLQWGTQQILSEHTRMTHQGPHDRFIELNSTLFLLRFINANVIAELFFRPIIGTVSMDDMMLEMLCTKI
# DAX1 inh-2: DAX1 (NR0B1) inhibitors on StAR promoter, primary screen, cell-based, luminescence, SF-1 (NR5A1), full-length DAX-1; HEK293T StAR-luciferase reporter, SF-1/DAX-1 repression relief; inhibition, % at 6.8 µM; 1.1% of 370,000 active; AID 652010, 2013;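 active means inhibition above the mean over all tested compounds plus 3 SD, cut at about 3.6% in these data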;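 further: 0% = DAX-1 cells with DMSO and 100% = cells lacking DAX-1 with DMSO; higher inhibition means more luminescence from relief of DAX-1 repression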
# ssDAF-12 act: S. stercoralis DAF-12 nuclear receptor activators, primary screen, cell-based, luminescence, HEK293, GRIP1 co-expression, lit1-tk-luc | Nuclear hormone receptor DAF-12 (Strongyloides stercoralis) | 1% of 370,000 active | HEK293 ssDAF-12/GRIP1 lit1-tk-luc reporter; % of 3 µM dafachronic acid response | activation, % at 6.8 µM;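 active means activation above the mean over all tested compounds plus 3 SD, cut at about 0.9% in these data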;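 further: 0% = DMSO-only wells and 100% = 3 µM delta7-dafachronic acid wells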
# hgDAF-12 ag: H. glycines DAF-12 receptor agonists, primary screen, cell-based, luminescence, HEK293, GAL4 fusion, UAS-luciferase | HEK293 GAL4-hgDAF12 UAS-luciferase reporter, agonist luminescence; normalized to butyrate control | activation, % at 6.8 µM | 1.8% of 370,000 active;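 active means activation above a cutoff set at the mean of all screened compounds plus 3 SD, cut at about 10% in these data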;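 further: 0% = DMSO wells and 100% = sodium butyrate wells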
# hcDAF12 agonist: H. contortus DAF-12 nuclear receptor activators, primary screen, cell-based, luminescence, HEK293, lit1-tk-luc reporter; HEK293 hcDAF-12 lit1-tk-luc reporter; 0% DMSO, 100% Δ7-dafachronic acid; activation, % at 6.8 µM; 1.4% of 370,000 active; AID 652067, 2013;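 active means activation above the mean of all tested compounds plus 3 SD, cut at about 5.5% in these data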;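 further: 100% = response to 3 µM Δ7-dafachronic acid high control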
# * = called active by the depositor; . = not tested or not shown.
SMILES,DAX1 inh-1,DAX1 inh-2,ssDAF-12 act,hgDAF-12 ag,hcDAF12 agonist
Cc1c(NC(=O)C2CCCN(S(=O)(=O)c3ccc(F)cc3)C2)c(=O)n(-c2ccccc2)n1C (centres undefined),.,-0.2,-0.6,4.4,-0.9
O=C1CC(SC2=NCCS2)C(=O)N1c1ccc(Cl)cc1 (centres undefined),-0.7,-0.1,1.4*,-3.3,0.1
CC(=O)NCCc1ccc(C(=O)CSc2nnc(C3CC3)n2C2CC2)cc1,0.7,4.5*,-0.8,1.8,3.2
O=C(Nc1nc(-c2ccccc2)cs1)c1ccco1,0.6,1.2,-1.2,8.1,1.2
Cc1ccc(NCCCn2cnc(C(=O)Nc3ccc(C)c(C)c3)n2)cc1C,-1.1,-0.4,-1.2,-0.7,-1.2
Cc1nc(NC(=O)c2ccc(Br)o2)sc1C,2.2,2.4,-0.1,10.1,2.3
CC(=O)c1ccc(-c2cccc3nccn23)cc1,.,0.7,-0.8,1.6,-2.5
COC(=O)c1ccc(NC(=O)c2nc(S(=O)(=O)Cc3cccc(C)c3)ncc2Cl)cc1,0.3,-2.2,-1.1,-9.4,-3.5
CCN(Cc1ccccc1)S(=O)(=O)c1ccc(C(=O)N(CCCN(C)C)c2nc3c(F)cccc3s2)cc1,1.4,0.8,-1.1,1.0,5.7*
O=C(NCCS(=O)(=O)NCCCc1ccccc1)c1ccccc1,1.8,0.5,-0.6,-0.2,-0.7
C#CCNC(=O)C[C@H]1C[C@@]2(C(=O)OC)C(=C[C@H](C3CCCC3)O[C@@H]2C)N(CCCCCCCC)C1=O,.,-0.6,-0.5,-2.0,1.1
CC(=O)Nc1ccc(S(=O)(=O)NCC(=O)OCC(=O)N2CCc3ccccc32)cc1,-0.3,0.8,0.9*,-1.0,4.5
COc1ccc(-c2cnc3c(c2)CCC3(C#N)C#N)cc1,7.3*,-0.2,-1.4,-3.5,-1.5
Cc1ccc2nc(NC(=O)c3ccco3)sc2c1,-3.7,0.8,-1.7,-2.3,2.5
Cc1cccc(-c2nc3ccccc3c(=O)[nH]2)c1,1.8,0.6,-1.0,7.8,0.7
CNS(=O)(=O)/C=C/c1ccccc1CCNC(=O)OC(C)(C)C,.,-2.3,-0.8,1.8,-2.0
O=[N+]([O-])c1ccc(O)c(Nc2ncnc3ccccc23)c1,1.9,0.6,1.1*,-2.0,3.1
Nc1[nH]c(C(=O)c2ccccc2)c(-c2ccc3ccccc3c2)c1C(=O)NC1CC1,.,-0.2,-0.8,1.2,2.9
CCN1Cc2nnn(Cc3ccccc3)c2-c2ccccc2S1(=O)=O,.,0.5,-1.5,1.7,-2.0
CC(=O)c1ccc(N2CCN(C(=O)[C@H](C)NC(=O)c3ccccc3Cl)CC2)cc1,6.0*,0.8,-0.7,-0.5,-0.7
CC(=O)Nc1ccc(NC(=O)c2nc(S(=O)(=O)Cc3cccc(C)c3)ncc2Cl)cc1,-0.1,4.0*,-1.2,-4.8,-3.3
Cc1cc(N/N=C/c2c[nH]c3ccccc23)c2ccccc2n1,0.0,-1.0,-0.2,2.6,4.5
CCn1c(SCC(=O)Nc2ccc(S(=O)(=O)Nc3cc(C)nc(C)n3)cc2)nc2sc(C)c(C)c2c1=O,.,-0.7,-1.5,4.7,-0.8
CCCCOc1ccc(C(=O)NC2CCCCN(Cc3ccccc3C)C2=O)cc1 (centres undefined),.,-4.5,-1.5,1.0,-3.7
c1ccc2[nH]c(SCC3CCCCO3)nc2c1 (centres undefined),1.0,2.2,-0.3,11.2*,2.8
SMILES,DAX1 inh-1,DAX1 inh-2,ssDAF-12 act,hgDAF-12 ag,hcDAF12 agonist
COc1ccc(CNC(=O)c2cccc(N3CCCC3=O)c2)cc1,0.2,0.3,1.2*,1.7,-1.7
O=C(O)c1cc([N+](=O)[O-])ccc1Nc1ccccc1,4.3*,-0.2,-1.5,-3.4,-3.1
Cc1cccc(NC(=S)NCc2ccccn2)c1,-0.1,1.5,-0.5,1.0,-1.1
CC(C)NC(=O)NC(=O)COC(=O)CCCSc1nc2ccccc2s1,7.4*,0.0,-0.4,-1.4,0.2
Cc1cccc(NC(=O)Nc2ccncc2)c1,0.5,0.3,1.1*,4.0,-1.1
S=C(N/N=C/c1ccccc1Cl)Nc1ccccc1,4.4*,1.1,0.7,11.3*,3.1
COC(=O)C1CN(Cc2cn(Cc3ccccc3)nn2)CCS(=O)(=O)N1Cc1ccc(C)cc1 (centres undefined),.,-1.4,-1.9,0.5,-2.0
CCOC(=O)[C@]12CCCC=C1N(CCCOC)C(=O)[C@@H]2CC(=O)N1CCSCC1,.,0.2,-1.1,-1.5,-1.6
COc1ccc(C(=O)c2sc(Nc3ccc(NC(C)=O)cc3)nc2C)cc1,-2.1,-0.3,-1.8,-2.2,-2.8
CCCCC(=O)N[C@H]1CC[C@@]23CCCN2C(=O)CCC[C@H]3[C@H]1CCC,.,.,-1.4,0.4,-0.5
O=C(OCC#CCSc1nnc(-c2cccc3ccccc23)o1)c1cccc(C(F)(F)F)c1,.,.,-2.1,-0.1,-1.3
CN(C)c1ccc(C(C#N)c2ccc(Cl)cc2)nn1 (centres undefined),0.3,-0.5,-0.9,3.3,-0.4
CC(NC(=O)/C(C#N)=C/c1cccs1)c1ccccc1 (centres undefined),-1.6,-2.1,-2.1,-1.9,-1.0
CCN(CC)c1nc(-c2ccccc2)ncc1S(=O)(=O)c1ccc(C)cc1,0.5,-0.5,-1.6,0.9,0.1
O=C(NC1=NCCS1)c1cc(Cl)ccc1Cl,-1.0,0.0,-0.7,-1.1,-0.3
COc1ccc(C2=Nc3ccccc3C2(O)CCN2C(=O)c3ccccc3C2=O)cc1 (centres undefined),0.8,0.5,-0.8,10.5*,0.4
CN(C)CCCNc1nc(-c2ccccc2)nc2ccccc12,-0.7,-0.1,-0.1,-0.8,3.9
Cc1cccc2sc(N(CCCN(C)C)C(=O)c3ccc(Cl)s3)nc12,2.5,1.3,0.9*,-0.7,-0.6
O=C(CCc1ccccc1)Nc1cc2c(cc1Cl)OCCO2,1.3,3.9*,1.2*,10.3,2.5
CCCNCc1nnc(-c2ccccc2Cl)o1,1.4,0.1,-1.4,3.0,-1.4
CCn1c(C)nc2cc(C(=O)NNC(=S)Nc3ccc(F)cc3)ccc21,2.5,3.7*,-0.2,10.1,0.6
